This is part of a sample that, as a whole, favours compounds with a hit. Of some 83,000 tested, about 20% had one in any assay.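 Activity criterion: percent growth below 10, measured after cells in 96-well plates were exposed to a single compound concentration for 48 hours.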 A number with no mark means an inactive call. Calls of active or inactive are those of the source.

The test system of the assay is HT29 colon. Kind of assay: NCI-60 one-dose screen, 48 h (100 = growth as untreated, 0 = no growth, -100 = all killed). The following applies: 10 µM unless noted.
With `C[C@H]1[C@@H]2[C@H]3CC[C@@H]4[C@@]5(C)Cc6c([nH]c7ccccc67)C(C)(C)[C@@H]5CC[C@@]4(C)[C@]3(C)CC[C@]23CO[C@]1(C)[C@@H](C(=O)/C=C/c1ccccn1)C3`, the growth was 82.6%.

As for `CCCC1CCCCN1C(=O)OCC(C)C` (configuration not stated), the growth is 102%.

`N#CC1C(=N)Cc2ccccc2-c2ccccc21` (configuration not stated): the growth is 12.4%.

Turning to `Cc1cc(C)nc(NC(N)=NCCc2ccccc2)n1`, the growth is 13.5%.

With `N=c1c(S(=O)(=O)c2ccccc2)cc2c(=O)n3ccccc3nc2n1C1CCCC1`, the growth is 117%.

Turning to `CCOc1ccc(NC(=O)c2ccccc2-c2ccccc2C(=O)O)cc1`, the growth is 107%.

Turning to `CCCCC[C@H]1C/C=C2/C(=O)C=C[C@@H]2C/C=C\CCCC(=O)O[C@@H](CCCCC)C/C=C2/C(=O)C=C[C@@H]2C/C=C\CCCC(=O)O1`, the growth is -77.9% (active).

Take `CC(C)=CCC/C(C)=C/CC/C(C)=C/CC/C(C)=C/CSC[C@H](NC(=O)CCCCCN1CCN(C)CC1)C(=O)NC1CCCCC1`: the growth is -39% (active).

With `O=C(/C=C/c1ccc2ccccc2c1)Nc1ncc(Cc2ccccc2)s1`, the growth was 69.5%.

Turning to `C=C(C)[C@@H]1CC[C@]2(C(=O)O)CC[C@]3(C)[C@H](CC[C@@H]4[C@@]5(C)C/C(=C/c6ccc(OC)cc6)C(=O)C(C)(C)[C@@H]5CC[C@]43C)[C@@H]12`, the growth is 16%.

Take `COc1ccc2c(c1)c(-c1nc(-c3cn(C)c4ncccc34)cs1)cn2CCCN1CCCCC1`: the growth was -16.5% (active).

Regarding `C#CCC(C)(O)/C=C/C1=C(C)CCCC1(C)C` (configuration not stated), the growth is 86.2%.

`C=C(C)[C@@H]1CC[C@]2(C=NCCCNCCCCNCCCN)CC[C@]3(C)[C@H](CC[C@@H]4[C@@]5(C)CCCNC(C)(C)[C@@H]5CC[C@]43C)[C@@H]12`: the growth was 39%.

Take `Nc1ccc(Br)cn1`: the growth was 104%.

Take `COc1cccc(-c2nn(-c3ccccc3)cc2-c2ccnc(NCCNS(=O)(=O)c3ccc(Cl)cc3)c2)c1`: the growth is 11.6%.

Turning to `COc1ccc(C2CC(=O)c3c(nc4ccc(Cl)cc4c3N)C2)cc1` (configuration not stated), the growth is 101%.

In the case of `COc1cc2c(cc1-c1c(C)noc1C)ncc1nc(C3CCC(F)(F)CC3)n([C@@H](C)COC(F)F)c12`, the growth is 18.7%.

`CC1(n2nnnc2N2CCCN(c3ncccc3N)CC2)CCC1`: the growth was 108%.

For `O=C(O[C@@H]1Cc2c(O)cc(O)cc2O[C@@H]1c1cc(O)c(O)c(O)c1)c1cc(O)c2c(c1)OCO2`, the growth was 95.3%.

On to `COc1cc(-c2nc(-c3ccccc3)c(-c3ccccc3)[nH]2)cc(OC)c1O`, for which the growth is 0.965% (active).

As to `C=C(C)[C@@H]1CC[C@]2(C(=O)O)CC[C@]3(C)[C@H](CC[C@@H]4[C@@]5(C)C/C(=C/c6cccc(I)c6)C(=O)C(C)(C)[C@@H]5CC[C@]43C)[C@@H]12`, the growth is 9.1% (active).

Turning to `NC1=NN=C2N(N)C(=O)c3cnn(-c4ccccc4)c3N2c2nc(-c3ccccc3)cc(-c3ccccc3)c21`, the growth was 102%.

Consider `CCSc1ncnc2c1ncn2C1OC(CO)C(O)C1O` (configuration not stated), for which the growth was 19.1%.

Consider `COc1ccc(-c2nc3ccccn3c2-c2nc3ccc(Cl)cc3[nH]2)cc1`, for which the growth was 83.7%.

`CC(=O)OC[C@]12CC[C@@H](/C(C)=N/O)[C@@H]1[C@H]1CC[C@@H]3[C@@]4(C)CCCNC(C)(C)[C@@H]4CC[C@@]3(C)[C@]1(C)CC2`: the growth was 59.6%.

In the case of `OCC12CCCC(CO)(COC1)C2O` (configuration not stated), the growth is 105%.

In the case of `Cc1ccc(N(CC(=O)Nc2ccc(S(=O)(=O)N3CCC(N4CCCC4)CC3)cc2)S(=O)(=O)c2ccc(Cl)cc2)cc1`, the growth was -16.9% (active).

On to `CC[C@]12C=CCN3CC[C@@]4(c5cc([C@H]6CCC(=O)N6)c(OC)cc5N(C)[C@H]4[C@@](O)(C(=O)OC)[C@@H]1OC(C)=O)[C@@H]32`, for which the growth is 103% [2.5 µM].

`Brc1ccc(Cn2nnnc2-c2ccn(-c3ccccc3)n2)cc1`: the growth is 63.6%.

Take `COC(=O)c1cc(=O)nc(N/N=C/c2ccc(C)cc2)s1`: the growth was 104%.

For `Cc1ccc2oc(=O)cc(-c3sc(N4CCCCC4)nc3-c3ccccc3)c2c1`, the growth was 99.9%.

As for `CC1(C)CC[C@]2(C(=O)Nc3ccccn3)CC[C@]3(C)C(=CC[C@@H]4[C@@]5(C)C/C(=C/c6ccncc6)C(=O)C(C)(C)[C@@H]5CC[C@]43C)[C@@H]2C1`, the growth was 9.45% (active).

Values taken from PubChem BioAssay (NCI).
